# Laboratory results from PubChem BioAssay AID493042 (Johns Hopkins Ion Channel Center, 2011).
# Potency and affinity values are given separately. Unmarked numbers belong to inactive results.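 How the source made its calls: active means potentiation or inhibition seen at some tested dose and a dose response curve obtained; inactive means no potentiation or inhibition at any dose, or no curve.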
# Target: Potassium voltage-gated channel subfamily KQT member 1 (Homo sapiens) + Potassium voltage-gated channel subfamily E member 1 (Homo sapiens) (UniProt P15382+P51787)
# Sequence (O88943 whole entry, looked up): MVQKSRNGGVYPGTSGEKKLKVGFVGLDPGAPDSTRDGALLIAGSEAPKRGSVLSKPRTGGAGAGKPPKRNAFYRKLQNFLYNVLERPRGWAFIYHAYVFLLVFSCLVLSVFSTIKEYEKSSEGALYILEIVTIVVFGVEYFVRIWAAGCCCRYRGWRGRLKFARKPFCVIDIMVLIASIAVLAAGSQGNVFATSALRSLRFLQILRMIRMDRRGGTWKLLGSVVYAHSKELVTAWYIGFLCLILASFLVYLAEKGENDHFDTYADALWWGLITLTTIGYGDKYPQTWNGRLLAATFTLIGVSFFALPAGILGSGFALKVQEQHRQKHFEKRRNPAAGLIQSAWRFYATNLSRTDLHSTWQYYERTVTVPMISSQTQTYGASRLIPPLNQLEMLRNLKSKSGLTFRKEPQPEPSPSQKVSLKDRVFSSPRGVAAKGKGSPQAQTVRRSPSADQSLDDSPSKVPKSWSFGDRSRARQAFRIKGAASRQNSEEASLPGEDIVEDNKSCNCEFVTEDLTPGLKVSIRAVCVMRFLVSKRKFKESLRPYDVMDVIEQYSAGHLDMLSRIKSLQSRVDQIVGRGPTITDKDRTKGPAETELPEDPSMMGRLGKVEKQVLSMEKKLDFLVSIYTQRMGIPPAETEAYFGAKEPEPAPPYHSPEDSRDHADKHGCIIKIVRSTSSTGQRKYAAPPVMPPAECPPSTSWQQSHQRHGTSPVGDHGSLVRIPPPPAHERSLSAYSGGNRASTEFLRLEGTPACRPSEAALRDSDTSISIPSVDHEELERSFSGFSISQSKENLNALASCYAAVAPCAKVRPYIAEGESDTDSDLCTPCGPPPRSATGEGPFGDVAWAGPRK
# Sequence (P51787 whole entry, looked up): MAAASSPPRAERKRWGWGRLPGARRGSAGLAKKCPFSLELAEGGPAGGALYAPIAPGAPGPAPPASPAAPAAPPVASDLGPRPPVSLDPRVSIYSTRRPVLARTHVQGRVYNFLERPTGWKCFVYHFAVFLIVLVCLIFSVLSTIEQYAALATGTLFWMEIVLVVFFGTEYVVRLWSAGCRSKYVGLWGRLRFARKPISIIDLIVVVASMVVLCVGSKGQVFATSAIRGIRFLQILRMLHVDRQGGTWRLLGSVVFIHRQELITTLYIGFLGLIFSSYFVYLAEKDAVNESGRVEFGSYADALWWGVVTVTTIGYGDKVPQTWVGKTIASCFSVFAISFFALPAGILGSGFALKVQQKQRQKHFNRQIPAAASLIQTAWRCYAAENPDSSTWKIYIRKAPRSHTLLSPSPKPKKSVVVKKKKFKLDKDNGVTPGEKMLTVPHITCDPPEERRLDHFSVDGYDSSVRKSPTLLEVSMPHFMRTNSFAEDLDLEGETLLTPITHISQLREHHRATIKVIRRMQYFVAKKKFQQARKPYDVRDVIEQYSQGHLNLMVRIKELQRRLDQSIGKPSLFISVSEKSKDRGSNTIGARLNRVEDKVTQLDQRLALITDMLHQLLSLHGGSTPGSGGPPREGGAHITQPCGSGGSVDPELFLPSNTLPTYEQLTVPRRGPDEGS
# Experiment: activation of human KCNQ1/KCNE1 current – automated patch clamp, CHO cells, selectivity assay for KCNQ2 activator project, dose response (AID 493042)
# Settings: series mostly up to 30 µM; potentiation, negative = inhibition: at the top concentration
row,Structure (SMILES),"potentiation, negative = inhibition"
1,Cc1cccc(C)c1NC(=O)C1CC2CCC1C2 (stereo not drawn),29.7
2,CCCCC(=O)Nc1c(C)cc(C)cc1Cl,-32.8
3,Cc1cc(C)c(NC(=O)CC(C)(C)C)c(Cl)c1,46.7
